PHOSPHO1 inh = PHOSPHO1 (human) inhibition; Q8TCT1; recombinant PHOSPHO1, absorbance phosphatase assay; inhibition, % at 13.3 µM; actives 1.1% (n = 290,000); in the data active = inhibition above about 60%
TPT1 inhibitor = blocks Candida albicans tRNA 2'-phosphotransferase; actives 0.81% (n = 300,000); inhibition, % at 5 µM; recombinant caTPT1, FP RNA substrate dephosphorylation;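 active = inhibition above the mean of all tested compounds plus 3 SD, set per screening campaign, cut at about 24% in these data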;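 also: plate controls were DMSO alone for no effect and ferristatin control at 100 nM for full effect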
CTSL1 counter = counter-screen for PFM18AAP inhibitors: inhibitors of F. hepatica cathepsin L1 | recombinant F. hepatica cathepsin L1, Z-Leu-Arg-MCA fluorescence | inhibition, % at 5.96 µM | actives 0.49% (n = 300,000) | AID 1906;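 active = inhibition above the mean of all tested compounds plus 3 SD, set per screening campaign, cut at about 17% in these data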;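 also: 0% = plate median of test compound wells and 100% = 1 µM Z-Phe-Ala-diazomethylketone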
CendR NRP1 mod = alters CendR peptide binding to human NRP-1; O14786; FAM-RPARPAR peptide binding to NRP-1, fluorescence polarization; inhibition, % at 25 µM; actives 0.85% (n = 360,000);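 active = inhibition or corrected inhibition above about 18%, plus a signal ratio from 0.5 to 1.5, limit read from the data, passing the limit was not always enough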
Rpn11 block = inhibitors of human proteasome Rpn11; O00487; actives 0.59% (n = 360,000); inhibition, % at 20 µM; AID 588493; human 26S proteasome, Ub4-pepOG fluorescence polarization; 20S core pre-blocked with epoxomicin;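 active = inhibition at 20 µM, scaled to each plate's controls, above about 33%, limit read from the data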
HNF4A DNA FP = change in binding of human HNF4 alpha to DNA | activity change, % at 10 µM | AID 1224865 | P41235 | actives 0.3% (n = 360,000) | HNF4a-FITC DNA binding, fluorescence polarization, 1 h; in the data active = activity change above about 30%, passing the limit was not always enough
caTPT1 confirm = TPT1 (C. albicans) inhibition, confirmation; shares compounds with TPT1 inhibitor; actives 74% (n = 2,400); recombinant caTPT1, fluorescence polarization, RNase T1 coupled; AID 2149; inhibition, % at 5 µM;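 active = inhibition above the primary screen limit, the mean inhibition of all tested compounds plus 3 SD, cut at about 25% in these data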
RNase T1 inh = counter-screen for TPT1 inhibitors: inhibitors of Aspergillus oryzae RNase T1; shares compounds with TPT1 inhibitor; AID 2153; inhibition, % at 5 µM; RNase T1 cleavage, fluorescence polarization, 1536-well; actives 83% (n = 2,400);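 active = inhibition above the solvent-only control well mean plus 3 SD, limit set per screening run, cut at about 23% in these data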;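 also: plate controls were DMSO wells with enzyme for no effect and wells without RNase T1 for full effect; inhibitors block cleavage so intact labeled substrate keeps polarization high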
Rpn11 confirm = Rpn11 inhibition confirmation, single concentration. purified human 26S proteasome, Ub4-pepOG fluorescence polarization; proteasome pretreated with epoxomicin. actives 29% (n = 1,900). inhibition, % at 20 µM. AID 602318. shares compounds with Rpn11 block
MMP-2 inh = MMP-2 (human) inhibition counter-screen. shares compounds with Rpn11 block. actives 4% (n = 1,900). recombinant MMP-2, FRET peptide cleavage fluorescence. inhibition, % at 20 µM;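 also: human MMP-2 activated beforehand with APMA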
Thrombin FP = blocks bovine thrombin, flagging nonselective RPN11 hits; actives 13% (n = 1,900); inhibition, % at 20 µM; shares compounds with Rpn11 block; bovine thrombin cleavage of Ub4-pepOG, fluorescence polarization;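 active = mean inhibition at least 40% at 20 µM, or signal 3 deviations below plate average, so some actives read negative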;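 also: plate controls were thrombin with DMSO for no effect and buffer wells lacking thrombin for full effect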
* marks the source's active call; other numbers are inactive results; · = no result shown. Only some compounds are listed: those with a hit (about 3.3% of all), similar ones and a draw of the others. Rule as the data show it, unless noted: active = inhibition above about 40%; inactive = the rest.

SMILES	PHOSPHO1 inh	TPT1 inhibitor	CTSL1 counter	CendR NRP1 mod	Rpn11 block	HNF4A DNA FP	caTPT1 confirm	RNase T1 inh	Rpn11 confirm	MMP-2 inh	Thrombin FP
Nc1c(C(=O)O)sc2nc(-c3ccc(F)cc3)cc(-c3ccccc3)c12	-35	29*	4	-24	53*	18	13	22*	6	5	-3
O=C(/C=C/c1ccc([N+](=O)[O-])cc1)NCc1ccccn1	-13	-2	5	4	-8	0	·	·	·	·	·
O=C(NCC(=O)N1CCCC1)c1ccccc1F	35	-2	1	-10	4	2	·	·	·	·	·
COc1ccc(CCn2c(=N)c(C(=O)NC3CCCC3)cc3c(=O)n4ccccc4nc32)cc1OC	24	28*	2	-62	42*	24	45*	57*	34	-27	24
CCCCn1c(N)c(N(CCC(C)C)C(=O)C2CC(=O)N(c3ccc(OC)cc3OC)C2)c(=O)[nH]c1=O (centres undefined)	·	0	-2	0	-3	0	·	·	·	·	·
CCN(CC)c1ccc2cc(C(N)=O)c(=O)oc2c1	-20	40*	6	-39	40*	35	36*	45*	11	-43	5
NS(=O)(=O)c1cc(C(=O)NC2CCSc3ccccc32)ccc1Cl (centres undefined)	16	54*	3	-134	106*	-77	67*	3	98*	22	61*
CC(OC(=O)/C=C/c1cccs1)C(=O)Nc1ccc(S(N)(=O)=O)cc1 (centres undefined)	6	2	-5	4	6	1	·	·	·	·	·
COc1cc2c(cc1OC)C1Cc3ccc(OC)c(OC)c3CN1CC2 (centres undefined)	10	-2	-3	2	-2	0	·	·	·	·	·
CCOC(=O)C1CCC(CNCc2ccccc2C)CC1 (centres undefined)	2	-2	-1	-6	-6	8	·	·	·	·	·
COc1ccc2[nH]cc(C=O)c2c1	-4	-6	2	6	-3	-1	·	·	·	·	·
O=C(CN1C(=O)/C(=C/c2ccco2)SC1=S)Nc1ccc(C(=O)O)c(O)c1	37	28*	3	-149	91*	-14	9	18	43*	35	2
Nc1nc(CN2CCCCCC2)nc(Nc2ccccc2)n1	10	2	-5	-7	9	1	·	·	·	·	·
Cc1ccc(C(=O)N/N=C/c2c(O)ccc3ccccc23)cn1	37	84*	3	-59	122*	45*	93*	96*	23	-43	3
CCOC(=O)CSC1=NC(=O)/C(=C\c2ccc(Cl)cc2)S1	26	30*	6	-143	50*	26	52*	62*	74*	12	66*
COC(=O)c1c(-c2cccnc2)csc1NC(=O)c1cc(C)on1	24	44*	1	-84	76*	24	50*	66*	53*	-18	32
CCCCCCSc1ccc(-c2nc3ccc(Cl)cn3c2NCCCC)cc1OC	·	·	·	13	36*	12	·	·	-11	18	-14
Cc1cc(NC(=O)c2cncc(Br)c2)no1	32	-2	4	-8	-5	0	·	·	·	·	·
N#Cc1c(SCC(=O)Nc2nccs2)sc2c(O)cc(=O)[nH]c12	-20	79*	3	-76	60*	-22	10	15	21	26	7
COc1cccc(C(=O)NC23CC4CC(CC(C4)C2)C3)c1	8	0	-2	18	-1	-3	·	·	·	·	·
CCCCc1ccc(-c2csc(/C(C#N)=C/c3ccco3)n2)cc1	-4	5	4	-3	14	5	·	·	·	·	·
CCOc1cc(/C=C2\SC(=O)N(c3ccc(O)cc3)C2=O)ccc1O	37	70*	7	-59	68*	8	74*	77*	15	1	6
Cc1ccccc1N1C(=O)C(Cc2ccc(F)cc2)S/C1=C(\C#N)C(N)=O (centres undefined)	-1	26*	4	7	45*	3	7	11	6	-12	0
CCn1c(C)cc(/C=C2/SC(=S)N(CC(=O)O)C2=O)c1C	-26	83*	6	-133	52*	44*	94*	102*	97*	-17	63*
CCS(=O)(=O)N1Cc2ccccc2CC1C(=O)NCCc1ccccc1 (centres undefined)	11	-1	0	-7	3	1	·	·	·	·	·
SMILES	PHOSPHO1 inh	TPT1 inhibitor	CTSL1 counter	CendR NRP1 mod	Rpn11 block	HNF4A DNA FP	caTPT1 confirm	RNase T1 inh	Rpn11 confirm	MMP-2 inh	Thrombin FP
CC(=O)N1CCOc2ccc(S(=O)(=O)NCc3ccc(F)cc3)cc21	17	-2	4	12	-12	-3	·	·	·	·	·
O=C(/C=C\c1ccc2c(c1)OCO2)Nc1nnc(SCC(=O)OCc2ccccc2)s1	4	1	0	·	·	·	·	·	·	·	·
N#C/C(=C\c1ccc(O)c(O)c1)C(=O)N1CCc2ccccc21	·	36*	8	-93	65*	2	46*	51*	70*	15	15
C[C@@H](C(=O)Nc1cc(C(F)(F)F)ccc1N1CCOCC1)N1C(=O)C2CC=CCC2C1=O (some centres undefined)	·	·	·	-11	0	1	·	·	·	·	·
Cc1ccc(NC(=O)C2(C)CCN2C(=O)Cc2ccc(C(C)C)cc2)cc1 (centres undefined)	·	·	·	-11	1	-4	·	·	·	·	·
COc1ccccc1N1C(=N)S/C(=C\c2ccc(-c3ccccc3C(=O)O)o2)C1=O	2	57*	6	-144	70*	15	76*	87*	74*	24	47*
N#C/C(=C\c1ccc(-c2ccccc2)cc1)c1nc(-c2ccco2)cs1	9	61*	-3	-46	56*	22	21	28*	-2	-14	-5
CCOc1ccc(-n2nnnc2SCC(=O)NNC(=O)c2ccco2)cc1	46	-1	-1	8	0	-2	·	·	·	·	·
CC1(C(=O)NS(=O)(=O)C2CC2)CCN(C(=O)c2ccc3c(c2)OCO3)C1 (centres undefined)	·	·	·	8	0	-1	·	·	·	·	·

Bioassay records deposited in PubChem BioAssay by several laboratories.
